Inconclusive results are not listed. Where a call stands in place of a potency, no number is given. The source made the active and inactive calls. Calls come from the whole dose curve.
Assay: qHTS assay to identify small molecule agonists of the NFkB signaling pathway - cell viability counter screen (AID 1159515); note: nearly all actives have a fitted effect of over 55% in size
Conditions: NFkB-bla ME-180 viability, CellTiter-Glo luminescence, 5 h; series mostly up to 61 µM
From the text: National Center for Advancing Translational Sciences [NCATS]
NIH Chemical Genomics Center [NCGC]
U.S. Environmental Protection Agency [EPA]
National Institutes of Environmental Health Sciences [NIEHS]
National Toxicology Program [NTP]
U.S. Food and Drug Administration [FDA]
Transcription factors and their stimulated target gene expression play pivotal roles across many cellular processes including responses to environmental stimuli. Proper regulation of associated pathways is critical to maintain cell health and function. Constitutive activation of transcription factor pathways has been implicated in tumors as it may block cellular functions such as apoptosis and lead to invasion and metastasis. One important transcription factor that stimulates gene expression in response to cytokines, UV radiation, and other stimuli is nuclear factor-kappa B (NFkB). To measure activation of the NFkB pathway, the CellSensor NFkB-bla ME-180 cell line (Life Technologies, Carlsbad, CA) that stably expresses beta-lactamase reporter gene under the regulation of a NF-kB response element was used. This assay allows measurement of the NFkB pathway activity induced by compounds in a ME-180 cell line. This system quantitates NF-kB activity using a FRET-based assay system where beta-lactamase expression disrupts FRET, allowing for fluorescent measurement of activity. This cell line has been used to screen the Tox21 10K compound library and to identify compounds that induce the NFkB pathway activity. The cytotoxicity of the Tox21 compound library against the NFkB-bla ME-180 cell line was tested in parallel by measuring cell viability using the CellTiter-Glo assay in the same wells.
Tox21 Assay Protocol Summary:
NFkB-bla ME-180 cells were dispensed at 2,000 cells/6 uL of assay medium per well into black wall/clear-bottom 1536-well plates using a Multidrop Combi (ThermoFisher Scientific, Waltham, MA) dispenser. After the assay plates were incubated at 37 C and 5% CO2 for an overnight, 23 nL of compounds dissolved in DMSO, positive controls or DMSO only was transferred to the assay plate by a Pintool station (Kalypsys, San Diego, CA). The assay plates were incubated at 37 C and 5% CO2 for 5 hr. One uL of LiveBLAzer B/G FRET substrate (Life Technologies) was added using a Flying Reagent Dispenser (Aurora Discovery, San Diego, CA) and the plates were incubated at room temperature for 1.5 hr. Fluorescence intensity (405 nm excitation, 460 nm and 530 nm emissions) was measured using an Envision plate reader (PerkinElmer, Shelton, CT). For cytotoxicity, 3 ul/well of CellTiter-Glo reagent was added into the assay plates using an FRD. After 30 min incubation at room temperature, the luminescence intensity was measured using a ViewLux plate reader (PerkinElmer).
Potency is the fitted concentration of half-maximal effect.

SMILES	Potency
NS(=O)(=O)c1ccc(N2CCCCS2(=O)=O)cc1	inactive
CCCCCCCCCCCCCCCCOS(=O)(=O)O	inactive
O=[N+]([O-])c1cccc(S(=O)(=O)O)c1	inactive
C=C(C)C(=O)OCCO	inactive
CC[N+](C)(CC)CCOC(=O)C(O)(c1ccccc1)C1CCCCC1 (stereo not given)	inactive
CC1OC(=O)C(C)OC1=O (stereo not given)	inactive
Nc1ccc(N)c2c1C(=O)c1ccccc1C2=O	inactive
CCCCC1=NC2(CCCC2)C(=O)N1Cc1ccc(-c2ccccc2-c2nn[nH]n2)cc1	inactive
Nc1c(CC(=O)O)cccc1C(=O)c1ccc(Br)cc1	inactive
C[C@@H]1C[C@H]2O[C@@]3(O[C@@H]2C(C)(C)O)[C@H](O)[C@@]2(C)[C@@H]4CC[C@H]5C(C)(C)[C@@H](O[C@@H]6OC[C@@H](O)[C@H](O)[C@H]6O)CC[C@@]56C[C@@]46CC[C@]2(C)[C@@H]13	inactive
CC(C)Nc1ccc(NC(C)C)c2c1C(=O)c1ccccc1C2=O	inactive
CCCCCCOC(=O)NC(=N)c1ccc(NCc2nc3cc(C(=O)N(CCC(=O)OCC)c4ccccn4)ccc3n2C)cc1	19 µM (active)
CO[C@@H]1[C@H](OC(=O)/C=C/C=C/C=C/C=C/C(=O)O)CC[C@]2(CO2)[C@H]1[C@@]1(C)O[C@@H]1CC=C(C)C	inactive
C[C@@H](c1ncncc1F)C(O)(Cn1cncn1)c1ccc(F)cc1F (stereo not given in full)	inactive
C=CC(=O)OCCOCCOC(=O)C=C	inactive
O[C@@H](COc1cccc2ncccc12)CN1CCN(C2c3ccccc3[C@@H]3[C@H](c4ccccc42)C3(F)F)CC1 (stereo not given in full)	inactive
CCC(C)O (stereo not given)	inactive
COc1cc2nc(N3CCN(C(=O)C4COc5ccccc5O4)CC3)nc(N)c2cc1OC (stereo not given)	inactive
CCC(CC)Nc1ccc(C)c(C)c1	inactive
CCCCCCCCCCCCCCCCCCOS(=O)(=O)O	43.6 µM (active)

SMILES	Potency
O=C(OCCc1ccccc1)c1ccccc1	inactive
O=C1[C@H]2CCCC[C@H]2C(=O)N1CCCCN1CCN(c2nsc3ccccc23)CC1	inactive
CC(=O)c1ccc2c(c1)N(CCCN(C)C)c1ccccc1S2	inactive
CCOc1ccc(O)cc1	inactive
CCOCC(O)COc1ccc(NC(=O)CC[S+](C)C)cc1 (stereo not given)	inactive
COc1ccc(C)cc1[N+](=O)[O-]	inactive
CCCCC(CC)COC(=O)COc1ccc(Cl)cc1Cl (stereo not given)	inactive
CN(C)CCOC(c1ccccc1)c1ccc(Br)cc1 (stereo not given)	inactive
CCc1c(C(=O)NN2CCCCC2)nn(-c2ccc(Cl)cc2Cl)c1-c1ccc(Br)cc1	inactive
CC1=CCCC(C)(C)C12CCC(C)O2 (stereo not given)	inactive
COCCCN1CCC(NC(=O)c2cc(Cl)c(N)c3c2OCC3)CC1	inactive
O=C(Nc1ccccc1)c1ccccc1O	inactive
CC(=O)[O][Al][O]C(C)=O	inactive
Clc1ccc2c(c1)CCc1cccnc1C2=C1CCNCC1	inactive
CC1=CC=C(C(C)C)CC1	inactive
CCCCC(=O)OCC(=O)[C@H]1[C@H](C)C[C@H]2[C@@H]3C[C@H](F)C4=CC(=O)C=C[C@]4(C)[C@@]3(F)[C@@H](O)C[C@@]21C	inactive
Cc1ccc(N=Nc2c(O)c(C(=O)O)cc3ccccc23)c(S(=O)(=O)O)c1	inactive
COc1ccc2cccc(CCNC(C)=O)c2c1	inactive
CN1CCC(=C2c3ccccc3Sc3ccccc32)CC1	inactive
Cc1cccc(C)c1NC(=O)CN(CC(=O)O)CC(=O)O	inactive
